# Laboratory results as given in PubChem BioAssay AID651845 (Broad Institute, 2012).
# Measured potencies and affinities stand elsewhere. Inconclusive results are not listed. Activity calls are given as the source filed them.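 How the source made its calls: active means every replicate test called active, with signal dropping and a potency found within twice the top tested dose; inconclusive means replicate test calls disagree with each other; inactive means all replicate tests inactive, including signal rising.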
# Assay: growth inhibition of intracellular T. cruzi, dose response, cell-based, plate reader, dry powder samples (AID 651845)
row,SMILES,outcome
1,CNC[C@@H]1Oc2c(NC(=O)c3ccncc3)cccc2C(=O)N(C(C)C)C[C@H]1C,inactive
2,CC(C)N1C[C@H](C)[C@@H](CN(C)C(=O)OC(C)(C)C)Oc2c(C(=O)O)cccc2C1=O,inactive
